# Assay results taken from PubChem BioAssay (EPA / NIEHS).
# Records with an inconclusive call do not appear. Activity calls are given as the source filed them. The calls were made as follows, unless noted: active = hit-call score of the fitted dose curve at least 0.9, where 1 is the maximum; inconclusive = response in the unintended direction; inactive = score below 0.9.
# Experiments:
# [1] = ATG_TCF_b_cat_CIS: Attagene CIS-FACTORIAL HepG2 Assay for human T-Cell-Factor with beta-catenin (TCF/b-cat) (AID 2282965; active = hit-call score of the fitted dose curve at least 0.9, where 1 is the maximum; inactive = score below 0.9); conditions: HepG2 TCF/beta-catenin cis-reporter transcription, actives raise or lower the signal
# Procedure, shortened: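 Measured: reporter mRNA in HepG2 transiently transfected with cis-promoter reporter units, 24 h after chemical addition. Fitting was bidirectional, DMSO as negative control.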
# [2] = ATG_TAL_CIS: Attagene CIS-FACTORIAL HepG2 Assay for human TAL Basal Promoter (AID 2282966; active = hit-call score of the fitted dose curve at least 0.9, where 1 is the maximum; inactive = score below 0.9;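 also: background control endpoint measuring basal TAL promoter reporter mRNA not a specific factor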); conditions: HepG2 Attagene cis-factorial TAL promoter reporter; actives raise or lower the signal
# Procedure, shortened: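 Human hepatoma HepG2 cells, transfected with promoter-regulated reporter units, were treated 24 h. Reporter transcript levels, measured through RT-PCR and capillary electrophoresis, were fitted for gain or loss relative to DMSO.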
# [3] = ATG_TGFb_CIS: Attagene CIS-FACTORIAL HepG2 Assay for human Transforming Growth Factor (TGF) (AID 2282967; active = hit-call score of the fitted dose curve at least 0.9, where 1 is the maximum; inactive = score below 0.9); conditions: HepG2 Attagene CIS TGFb reporter, mRNA transcription; actives raise or lower the signal
# Procedure, shortened: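 Multiplexed cis-reporter HepG2 system, 24 h treatment; mRNA induction read by fluorescence after RT-PCR and CE; DMSO negative control, bidirectional curve fitting.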
# [4] = ATG_VDRE_CIS: Attagene CIS-FACTORIAL HepG2 Assay for human Vitamin D Receptor Element (VDRE) (AID 2282968; active = hit-call score of the fitted dose curve at least 0.9, where 1 is the maximum; inactive = score below 0.9); conditions: HepG2 VDRE cis-reporter transcription, actives raise or lower the signal
# Procedure, shortened: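 Measures endogenous factor activity through cis-element-driven reporter transcripts in transiently transfected HepG2. Cells are treated 24 h; reporter mRNA is quantified by RT-PCR and capillary electrophoresis; fitting is bidirectional.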
# [5] = target: Steroid hormone receptor ERR1 (Homo sapiens) (UniProt P11474); experiment: ATG_ERRa_TRANS: Attagene TRANS-FACTORIAL HepG2 Assay for human Estrogen-Related Receptor alpha (ERRa) (AID 2282971); conditions: HepG2 Attagene TRANS reporter, ERRa transactivation
# Procedure, shortened: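 Signal gain relative to DMSO for an ERRa-Gal4 chimeric receptor, read as reporter mRNA by RT-PCR/capillary electrophoresis. Human HepG2 liver cells, transient multiplex reporter transfection, 24 h chemical exposure.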
# [6] = target: X-box-binding protein 1 (Homo sapiens) (UniProt P17861); experiment: ATG_Xbp1_CIS: Attagene CIS-FACTORIAL HepG2 Assay for human X-box Binding Protein 1 (XBP1) (AID 2282972; active = hit-call score of the fitted dose curve at least 0.9, where 1 is the maximum; inactive = score below 0.9); conditions: HepG2 XBP1 cis-element reporter, Attagene multiplex; actives raise or lower the signal
# Chain of X-box-binding protein 1 (Homo sapiens) (P17861 whole entry, looked up): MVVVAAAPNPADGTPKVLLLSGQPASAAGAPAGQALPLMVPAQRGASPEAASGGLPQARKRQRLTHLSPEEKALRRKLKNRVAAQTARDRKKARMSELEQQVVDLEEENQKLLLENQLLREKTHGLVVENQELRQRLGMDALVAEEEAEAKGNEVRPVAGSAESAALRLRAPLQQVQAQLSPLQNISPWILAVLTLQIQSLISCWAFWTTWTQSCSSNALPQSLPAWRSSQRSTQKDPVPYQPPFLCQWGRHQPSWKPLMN
# Procedure, shortened: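 Multiplexed cis-reporter readout in transfected HepG2 liver cells. Exposure lasted 24 hours. Activity in either direction was fitted against DMSO as negative control and baseline.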
# [7] = ATG_M_19_TRANS: Attagene TRANS-FACTORIAL HepG2 Assay for M19 Transcription Factor (Internal Marker) (AID 2282974); conditions: HepG2 Attagene TRANS-FACTORIAL M19 internal marker reporter
# Procedure, shortened: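 Background-control readout: after 24 h chemical exposure of transfected HepG2 carrying GAL4-driven reporter units, RNA was reverse-transcribed, amplified, fluorescently labeled and sized by capillary electrophoresis; gain-of-signal fit against DMSO.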
# [8] = target: Hepatocyte nuclear factor 4-alpha (Homo sapiens) (UniProt P41235); experiment: ATG_HNF4a_TRANS: Attagene TRANS-FACTORIAL HepG2 Assay for human Hepatocyte Nuclear Factor 4 alpha (HNF4a) (AID 2282982); conditions: HepG2 HNF4a transactivation reporter, mRNA readout
# Chain of Hepatocyte nuclear factor 4-alpha (Homo sapiens) (P41235 whole entry, looked up): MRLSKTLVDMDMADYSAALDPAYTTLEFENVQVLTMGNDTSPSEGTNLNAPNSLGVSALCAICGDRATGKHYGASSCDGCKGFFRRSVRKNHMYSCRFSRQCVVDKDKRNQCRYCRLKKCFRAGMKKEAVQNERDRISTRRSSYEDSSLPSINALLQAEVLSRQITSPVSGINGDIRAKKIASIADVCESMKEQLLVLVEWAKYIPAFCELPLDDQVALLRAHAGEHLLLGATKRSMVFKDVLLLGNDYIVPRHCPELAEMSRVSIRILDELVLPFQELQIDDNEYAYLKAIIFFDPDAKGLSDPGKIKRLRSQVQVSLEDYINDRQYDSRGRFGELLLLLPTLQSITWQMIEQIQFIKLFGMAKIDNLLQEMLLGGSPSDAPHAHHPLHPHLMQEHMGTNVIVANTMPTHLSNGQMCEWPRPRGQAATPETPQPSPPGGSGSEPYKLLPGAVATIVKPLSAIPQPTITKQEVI
# Procedure, shortened: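 Multiplexed reporter assay: transfected HepG2, 24 h exposure, total RNA → oligo(dT) RT → PCR → 6-FAM extension → HpaI digest → CE fluorescence. DMSO = negative control.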
# [9] = ATG_M_32_TRANS: Attagene TRANS-FACTORIAL HepG2 Assay for M32 Transcription Factor (Internal Marker) (AID 2282984); conditions: HepG2 Attagene TRANS M32 internal marker reporter
# Procedure, shortened: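 Cell-based TRANS-format assay in HepG2: exogenous chimeric GAL4 reporter units transiently expressed, compounds applied 24 h. Reporter mRNA detected by RT-PCR plus capillary electrophoresis; this readout is an internal background marker.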
# [10] = target: Transcriptional activator Myb (Homo sapiens) (UniProt P10242); experiment: ATG_Myb_CIS: Attagene CIS-FACTORIAL HepG2 Assay for human Myeloblastosis (Myb) Proto-Oncogene Transcription Factor (AID 2282986; active = hit-call score of the fitted dose curve at least 0.9, where 1 is the maximum; inactive = score below 0.9); conditions: HepG2 Attagene CIS-FACTORIAL Myb reporter transcription; actives raise or lower the signal
# Chain of Transcriptional activator Myb (Homo sapiens) (P10242 whole entry, looked up): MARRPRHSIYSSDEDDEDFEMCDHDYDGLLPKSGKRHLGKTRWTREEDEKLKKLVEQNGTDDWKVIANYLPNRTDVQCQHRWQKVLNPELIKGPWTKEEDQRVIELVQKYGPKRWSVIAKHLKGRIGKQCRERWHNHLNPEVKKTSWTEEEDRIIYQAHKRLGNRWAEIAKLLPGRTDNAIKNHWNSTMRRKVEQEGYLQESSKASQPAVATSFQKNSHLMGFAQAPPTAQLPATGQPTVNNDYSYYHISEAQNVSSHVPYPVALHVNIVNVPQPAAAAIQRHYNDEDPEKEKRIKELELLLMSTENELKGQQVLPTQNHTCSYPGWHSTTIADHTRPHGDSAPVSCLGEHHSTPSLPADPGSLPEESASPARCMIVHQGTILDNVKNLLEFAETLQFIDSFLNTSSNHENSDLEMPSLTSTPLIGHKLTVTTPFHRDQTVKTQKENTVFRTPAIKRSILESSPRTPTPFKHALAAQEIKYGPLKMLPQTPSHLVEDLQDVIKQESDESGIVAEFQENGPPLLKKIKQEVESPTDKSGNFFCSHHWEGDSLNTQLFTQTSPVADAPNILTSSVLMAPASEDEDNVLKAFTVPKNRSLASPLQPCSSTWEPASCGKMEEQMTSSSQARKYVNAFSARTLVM
# Procedure, shortened: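 Reporter mRNA is quantified by RT-PCR and capillary electrophoresis 24 h after dosing HepG2 cells transfected with cis-regulated reporter units, which track endogenous transcription factor activity. Gain and loss of signal are fitted versus DMSO baseline.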
# [11] = target: Estrogen receptor (Homo sapiens) (UniProt P03372); experiment: ATG_ERa_TRANS: Attagene TRANS-FACTORIAL HepG2 Assay for human Estrogen Receptor alpha (ERa) (AID 2282970); conditions: HepG2 Attagene TRANS ERa GAL4 reporter, mRNA
# Chain of Estrogen receptor (Homo sapiens) (P03372 whole entry, looked up, the tested form may be a part): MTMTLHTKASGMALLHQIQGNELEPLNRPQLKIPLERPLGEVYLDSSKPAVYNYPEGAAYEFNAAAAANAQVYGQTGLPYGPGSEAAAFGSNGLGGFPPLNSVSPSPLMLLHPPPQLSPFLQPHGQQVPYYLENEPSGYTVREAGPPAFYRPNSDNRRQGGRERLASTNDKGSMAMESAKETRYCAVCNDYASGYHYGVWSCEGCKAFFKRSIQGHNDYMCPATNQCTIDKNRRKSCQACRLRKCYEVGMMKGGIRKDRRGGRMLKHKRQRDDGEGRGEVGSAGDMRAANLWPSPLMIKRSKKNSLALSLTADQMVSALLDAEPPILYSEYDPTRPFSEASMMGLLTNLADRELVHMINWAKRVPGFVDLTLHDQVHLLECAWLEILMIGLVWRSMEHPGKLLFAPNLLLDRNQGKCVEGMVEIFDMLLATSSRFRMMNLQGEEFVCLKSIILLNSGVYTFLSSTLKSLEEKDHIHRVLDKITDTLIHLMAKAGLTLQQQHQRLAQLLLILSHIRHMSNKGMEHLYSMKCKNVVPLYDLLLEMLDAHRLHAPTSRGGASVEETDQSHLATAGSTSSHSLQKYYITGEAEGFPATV
# Procedure, shortened: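 Signal derives from fluorescence of labelled reporter PCR fragments separated by capillary electrophoresis. HepG2 cells transiently carrying multiple GAL4-UAS reporter units were treated 24 hours, and induction above DMSO baseline was fitted as activity.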
# [12] = ATG_GAL4_TRANS: Attagene TRANS-FACTORIAL HepG2 Assay for GAL4 (Internal Marker) (AID 2282976); conditions: HepG2 Attagene TRANS GAL4 internal marker reporter
# Procedure, shortened: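 Liver HepG2 line bearing multiplexed GAL4-UAS reporter constructs; 24 h chemical treatment. Transcripts were quantified as fluorescent fragments on capillary electrophoresis after RT-PCR and HpaI cut, with activity fitted upward from DMSO.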
# [13] = target: Glucocorticoid receptor (Homo sapiens) (UniProt P04150); experiment: ATG_GR_TRANS: Attagene TRANS-FACTORIAL HepG2 Assay for human Glucocorticoid Receptor (GR) (AID 2282978); conditions: HepG2 Attagene TRANS GR reporter, mRNA transcription;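 also: activators score as hits since higher reporter transcript over DMSO is fitted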
# Chain of Glucocorticoid receptor (Homo sapiens) (P04150 whole entry, looked up, the tested form may be a part): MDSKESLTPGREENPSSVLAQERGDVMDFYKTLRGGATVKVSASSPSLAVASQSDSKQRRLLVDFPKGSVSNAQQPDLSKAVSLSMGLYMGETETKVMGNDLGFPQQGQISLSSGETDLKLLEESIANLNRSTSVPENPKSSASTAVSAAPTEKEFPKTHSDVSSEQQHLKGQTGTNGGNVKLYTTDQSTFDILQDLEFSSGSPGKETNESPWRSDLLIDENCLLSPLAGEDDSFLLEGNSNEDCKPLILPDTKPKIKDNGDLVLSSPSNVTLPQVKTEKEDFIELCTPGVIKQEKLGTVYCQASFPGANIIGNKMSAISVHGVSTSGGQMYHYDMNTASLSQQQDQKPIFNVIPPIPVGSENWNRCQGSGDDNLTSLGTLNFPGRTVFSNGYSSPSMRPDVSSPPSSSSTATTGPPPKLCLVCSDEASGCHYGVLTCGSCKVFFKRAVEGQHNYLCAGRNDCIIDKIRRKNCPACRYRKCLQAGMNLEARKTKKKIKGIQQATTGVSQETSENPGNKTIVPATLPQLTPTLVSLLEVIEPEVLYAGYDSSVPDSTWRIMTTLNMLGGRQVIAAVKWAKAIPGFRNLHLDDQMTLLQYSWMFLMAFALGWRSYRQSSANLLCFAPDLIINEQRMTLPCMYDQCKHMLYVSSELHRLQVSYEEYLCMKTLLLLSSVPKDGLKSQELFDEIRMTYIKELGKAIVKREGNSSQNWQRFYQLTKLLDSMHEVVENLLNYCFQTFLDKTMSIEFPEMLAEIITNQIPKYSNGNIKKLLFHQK
# Procedure, shortened: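 Readout is reporter transcript from a chimeric GR-Gal4 acting on GAL4-UAS in transfected human HepG2 liver cells after 24 h exposure, quantified by RT-PCR and capillary electrophoresis. Activation fitted upward against DMSO.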
# [14] = target: Oxysterols receptor LXR-beta (Homo sapiens) (UniProt P55055); experiment: ATG_LXRb_TRANS: Attagene TRANS-FACTORIAL HepG2 Assay for human Liver X Receptor beta (LXRb) (AID 2282981); conditions: HepG2 Attagene TRANS GAL4-LXRb reporter, mRNA
# Chain of Oxysterols receptor LXR-beta (Homo sapiens) (P55055 whole entry, looked up, the tested form may be a part): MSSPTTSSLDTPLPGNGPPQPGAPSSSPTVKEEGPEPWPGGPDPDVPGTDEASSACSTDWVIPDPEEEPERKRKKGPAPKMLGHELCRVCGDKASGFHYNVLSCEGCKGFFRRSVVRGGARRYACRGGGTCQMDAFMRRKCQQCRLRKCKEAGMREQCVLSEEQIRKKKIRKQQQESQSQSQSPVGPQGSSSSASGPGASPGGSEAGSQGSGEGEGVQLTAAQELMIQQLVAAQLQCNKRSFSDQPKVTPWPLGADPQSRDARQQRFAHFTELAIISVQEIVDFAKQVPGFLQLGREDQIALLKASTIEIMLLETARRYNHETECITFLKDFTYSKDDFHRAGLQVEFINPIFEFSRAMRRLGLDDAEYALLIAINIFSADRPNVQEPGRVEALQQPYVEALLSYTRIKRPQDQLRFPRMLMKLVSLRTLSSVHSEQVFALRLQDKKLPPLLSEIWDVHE
# Procedure, shortened: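 After 24 h of chemical treatment, transfected HepG2 cells yield total RNA; reporter cDNA is PCR-amplified, FAM-labelled, HpaI-cut and run on capillary electrophoresis. Signal reflects chimeric LXRb-Gal4 activity on GAL4-UAS reporters.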
# [15] = target: Nuclear receptor subfamily 4 group A member 2 (Homo sapiens) (UniProt P43354); experiment: ATG_NURR1_TRANS: Attagene TRANS-FACTORIAL HepG2 Assay for human Nuclear Receptor Related Protein 1 (NURR1) (AID 2282985); conditions: HepG2 Attagene TRANS reporter, mRNA readout
# Chain of Nuclear receptor subfamily 4 group A member 2 (Homo sapiens) (P43354 whole entry, looked up, the tested form may be a part): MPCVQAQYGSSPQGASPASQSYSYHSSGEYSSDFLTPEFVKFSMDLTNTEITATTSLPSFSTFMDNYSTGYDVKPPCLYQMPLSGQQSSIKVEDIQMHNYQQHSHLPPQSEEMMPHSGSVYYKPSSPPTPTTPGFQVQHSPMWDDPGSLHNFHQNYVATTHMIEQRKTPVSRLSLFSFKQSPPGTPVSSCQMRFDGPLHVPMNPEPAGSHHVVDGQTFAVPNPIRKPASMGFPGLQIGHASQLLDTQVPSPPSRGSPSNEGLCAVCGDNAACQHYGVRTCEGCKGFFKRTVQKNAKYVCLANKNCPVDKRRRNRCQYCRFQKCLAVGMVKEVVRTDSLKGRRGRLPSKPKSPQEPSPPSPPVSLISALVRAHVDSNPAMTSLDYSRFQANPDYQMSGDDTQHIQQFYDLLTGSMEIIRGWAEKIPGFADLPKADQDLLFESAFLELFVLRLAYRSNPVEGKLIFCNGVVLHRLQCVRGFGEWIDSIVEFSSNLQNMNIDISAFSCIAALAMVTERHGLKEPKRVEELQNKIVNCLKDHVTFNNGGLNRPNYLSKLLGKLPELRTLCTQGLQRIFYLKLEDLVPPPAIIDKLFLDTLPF
# Procedure, shortened: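 Measures transcriptional activation by an exogenous NR-Gal4 chimera in transfected HepG2 liver cells. After 24 h, reporter RNA is reverse-transcribed, amplified and resolved by capillary electrophoresis; DMSO defines baseline.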
# [16] = target: Bile acid receptor (Homo sapiens) (UniProt Q96RI1); experiment: ATG_FXR_TRANS: Attagene TRANS-FACTORIAL HepG2 Assay for Farnesoid X Receptor (FXR) (AID 2282979); conditions: HepG2 Attagene TRANS FXR-GAL4 reporter transcription;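 also: hits raise reporter mRNA above DMSO so AC50 marks FXR activation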
# Procedure, shortened: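 After 24 h chemical treatment of transfected HepG2 cells, GAL4-UAS reporter transcripts driven by an exogenous FXR-GAL4 fusion were measured by RT-PCR and capillary electrophoresis. Increases over DMSO were fitted.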
# [17] = target: Estrogen-related receptor gamma (Homo sapiens) (UniProt P62508); experiment: ATG_ERRg_TRANS: Attagene TRANS-FACTORIAL HepG2 Assay for human Estrogen-Related Receptor gamma (ERRg) (AID 2282977); conditions: HepG2 Attagene TRANS reporter, ERRg transactivation;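 also: hits increase reporter signal over DMSO so potencies reflect activators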
# Chain of Estrogen-related receptor gamma (Homo sapiens) (P62508 whole entry, looked up, the tested form may be a part): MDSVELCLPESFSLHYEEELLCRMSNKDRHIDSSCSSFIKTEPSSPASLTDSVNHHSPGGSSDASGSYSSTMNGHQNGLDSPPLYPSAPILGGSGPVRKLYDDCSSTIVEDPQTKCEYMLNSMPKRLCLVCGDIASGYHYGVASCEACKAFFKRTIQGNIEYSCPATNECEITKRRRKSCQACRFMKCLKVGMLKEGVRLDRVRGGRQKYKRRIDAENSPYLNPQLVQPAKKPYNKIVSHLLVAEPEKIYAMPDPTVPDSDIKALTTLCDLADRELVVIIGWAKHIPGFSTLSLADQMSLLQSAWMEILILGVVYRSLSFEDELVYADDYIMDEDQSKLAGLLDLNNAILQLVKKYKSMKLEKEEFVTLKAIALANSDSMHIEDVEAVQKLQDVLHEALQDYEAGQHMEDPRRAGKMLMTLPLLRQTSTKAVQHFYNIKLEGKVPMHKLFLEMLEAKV
# Procedure, shortened: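 Readout: fluorescent reporter-mRNA fragments resolved by capillary electrophoresis after RT-PCR and HpaI cut. Cells: transiently transfected HepG2 carrying GAL4-UAS reporters driven by exogenous NR-Gal4 chimeras, dosed 24 h. Activity fitted upward relative to DMSO baseline.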
# [18] = target: Oxysterols receptor LXR-alpha (Homo sapiens) (UniProt Q13133); experiment: ATG_LXRa_TRANS: Attagene TRANS-FACTORIAL HepG2 Assay for human Liver X Receptor alpha (LXRa) (AID 2282980); conditions: HepG2 Attagene TRANS reporter, LXRa transactivation
# Chain of Oxysterols receptor LXR-alpha (Homo sapiens) (Q13133 whole entry, looked up, the tested form may be a part): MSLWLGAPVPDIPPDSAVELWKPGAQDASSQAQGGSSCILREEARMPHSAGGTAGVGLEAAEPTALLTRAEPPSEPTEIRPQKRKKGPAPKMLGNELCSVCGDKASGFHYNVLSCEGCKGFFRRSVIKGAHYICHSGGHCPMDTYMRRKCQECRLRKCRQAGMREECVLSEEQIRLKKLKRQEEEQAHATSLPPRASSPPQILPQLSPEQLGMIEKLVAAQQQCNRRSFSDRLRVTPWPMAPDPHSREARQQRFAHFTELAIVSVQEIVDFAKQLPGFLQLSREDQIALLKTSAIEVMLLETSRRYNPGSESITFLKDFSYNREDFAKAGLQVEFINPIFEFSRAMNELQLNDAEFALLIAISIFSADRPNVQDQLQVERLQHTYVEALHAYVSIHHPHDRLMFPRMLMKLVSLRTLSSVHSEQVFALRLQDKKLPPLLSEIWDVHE
# Procedure, shortened: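 In this multiplexed TRANS system, compounds act on HepG2 cells carrying GAL4-UAS reporter units and a receptor-GAL4 fusion for 24 h. Induced reporter RNA is amplified, fluorescently labelled and sized by capillary electrophoresis, with DMSO as baseline.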
# [19] = ATG_M_06_TRANS: Attagene TRANS-FACTORIAL HepG2 Assay for M06 Transcription Factor (Internal Marker) (AID 2282983); conditions: HepG2 Attagene TRANS M06 internal marker reporter
# Procedure, shortened: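 Multi-reporter-transfected HepG2, 24 h treatment; reporter transcripts quantified via RT-PCR, primer-extension labelling and CE. DMSO-normalized gain-of-signal fit.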
# [20] = target: Nuclear receptor subfamily 1 group I member 3 (Homo sapiens) (UniProt Q14994); experiment: ATG_CAR_TRANS: Attagene TRANS-FACTORIAL HepG2 Assay for human Constitutive Androstane Receptor (CAR) (AID 2282969); conditions: HepG2 Attagene TRANS-FACTORIAL CAR reporter;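 also: activators raise reporter mRNA above DMSO so AC50 marks induction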
# Procedure, shortened: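 Signal is reporter mRNA induction relative to DMSO, measured 24 h after dosing by RT-PCR with fluorescent primer extension and capillary electrophoresis. Human HepG2 liver cells carried transiently transfected chimeric NR-Gal4/GAL4-UAS reporter constructs.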
smiles,measurement,setting,value
NC(=O)Nc1ccccc1,outcome,[1],inactive
same,outcome,[2],inactive
same,outcome,[3],inactive
same,outcome,[4],inactive
same,outcome,[5],inactive
same,outcome,[6],inactive
same,outcome,[7],inactive
same,outcome,[8],inactive
same,outcome,[9],inactive
same,outcome,[10],inactive
CCCCCC[C@@H](O)C/C=C\CCCCCCCC(=O)OCC(O)CO (stereo partly specified),outcome,[1],inactive
same,AC50,[2],164 µM (active)
same,outcome,[3],inactive
same,outcome,[4],inactive
same,outcome,[11],inactive
same,outcome,[7],inactive
same,outcome,[12],inactive
same,outcome,[13],inactive
same,outcome,[14],inactive
same,outcome,[8],inactive
same,outcome,[9],inactive
same,AC50,[15],132 µM (active)
same,AC50,[10],145 µM (active)
CN1CCN(C)CC1,outcome,[1],inactive
same,outcome,[2],inactive
same,outcome,[3],inactive
same,outcome,[4],inactive
same,outcome,[11],inactive
same,outcome,[7],inactive
same,outcome,[13],inactive
same,outcome,[16],inactive
same,outcome,[14],inactive
same,outcome,[8],inactive
same,outcome,[15],inactive
same,outcome,[10],inactive
Cn1cccc1,outcome,[1],inactive
same,outcome,[2],inactive
same,outcome,[3],inactive
same,outcome,[4],inactive
same,outcome,[11],inactive
same,outcome,[7],inactive
same,outcome,[17],inactive
same,outcome,[18],inactive
same,outcome,[8],inactive
same,outcome,[9],inactive
same,outcome,[10],inactive
CCCc1ccc(O)c(OC)c1,outcome,[1],inactive
same,outcome,[2],inactive
same,outcome,[3],inactive
same,outcome,[4],inactive
same,outcome,[11],inactive
same,outcome,[6],inactive
same,outcome,[19],inactive
same,outcome,[10],inactive
c1ccc2sc(SSN3CCOCC3)nc2c1,outcome,[1],inactive
same,outcome,[2],inactive
same,outcome,[3],inactive
same,outcome,[4],inactive
same,outcome,[11],inactive
same,AC50,[6],100 µM (active)
same,outcome,[17],inactive
same,outcome,[18],inactive
same,outcome,[14],inactive
same,outcome,[8],inactive
same,outcome,[19],inactive
same,outcome,[9],inactive
same,outcome,[15],inactive
same,outcome,[10],inactive
CC(=O)c1ccc(S(=O)(=O)NC(=O)NC2CCCCC2)cc1,outcome,[1],inactive
same,outcome,[2],inactive
same,outcome,[3],inactive
same,outcome,[4],inactive
same,outcome,[6],inactive
same,outcome,[7],inactive
same,outcome,[13],inactive
same,outcome,[10],inactive
C=CC(=O)OCCCCCCCCCC,outcome,[1],inactive
same,outcome,[2],inactive
same,outcome,[3],inactive
same,outcome,[20],inactive
same,outcome,[11],inactive
same,outcome,[5],inactive
same,outcome,[6],inactive
same,outcome,[7],inactive
same,outcome,[12],inactive
same,outcome,[13],inactive
same,outcome,[18],inactive
same,outcome,[9],inactive
same,outcome,[15],inactive
same,outcome,[10],inactive
O=C(O)c1ccc2c(c1)C(=O)OC2=O,outcome,[1],inactive
same,outcome,[2],inactive
same,outcome,[3],inactive
same,outcome,[4],inactive
same,outcome,[6],inactive
same,outcome,[7],inactive
same,outcome,[12],inactive
same,outcome,[13],inactive
same,outcome,[18],inactive
same,outcome,[19],inactive
same,outcome,[9],inactive
COC(OC)(C(=O)c1ccccc1)c1ccccc1,outcome,[1],inactive
same,outcome,[2],inactive
same,AC50,[3],138 µM (active)
same,outcome,[20],inactive
same,AC50,[11],0.817 µM (active)
same,outcome,[5],inactive
same,outcome,[6],inactive
same,outcome,[7],inactive
same,outcome,[12],inactive
same,outcome,[17],inactive
same,outcome,[13],inactive
same,outcome,[8],inactive
same,outcome,[19],inactive
same,outcome,[9],inactive
same,outcome,[10],inactive
